# Experimental data published in ChEMBL document CHEMBL2218924, “A broad activity screen in support of a chemogenomic map for kinase signalling research and drug discovery” (Biochem J, 2013).
# Assays:
# [1] = molecular target: Ephrin type-A receptor 5 (Homo sapiens) (UniProt P54756); details: at 1 µM
# [2] = molecular target: Ephrin type-A receptor 5 (Homo sapiens) (UniProt P54756); details: at 10 µM
# [3] = molecular target: Ephrin type-A receptor 7 (Homo sapiens) (UniProt Q15375); details: at 1 µM
# [4] = molecular target: Ephrin type-A receptor 7 (Homo sapiens) (UniProt Q15375); details: at 10 µM
# [5] = molecular target: T1, Ephrin type-B receptor 1 (Homo sapiens) (UniProt P54762); details: at 1 µM
# T1 sequence (whole entry): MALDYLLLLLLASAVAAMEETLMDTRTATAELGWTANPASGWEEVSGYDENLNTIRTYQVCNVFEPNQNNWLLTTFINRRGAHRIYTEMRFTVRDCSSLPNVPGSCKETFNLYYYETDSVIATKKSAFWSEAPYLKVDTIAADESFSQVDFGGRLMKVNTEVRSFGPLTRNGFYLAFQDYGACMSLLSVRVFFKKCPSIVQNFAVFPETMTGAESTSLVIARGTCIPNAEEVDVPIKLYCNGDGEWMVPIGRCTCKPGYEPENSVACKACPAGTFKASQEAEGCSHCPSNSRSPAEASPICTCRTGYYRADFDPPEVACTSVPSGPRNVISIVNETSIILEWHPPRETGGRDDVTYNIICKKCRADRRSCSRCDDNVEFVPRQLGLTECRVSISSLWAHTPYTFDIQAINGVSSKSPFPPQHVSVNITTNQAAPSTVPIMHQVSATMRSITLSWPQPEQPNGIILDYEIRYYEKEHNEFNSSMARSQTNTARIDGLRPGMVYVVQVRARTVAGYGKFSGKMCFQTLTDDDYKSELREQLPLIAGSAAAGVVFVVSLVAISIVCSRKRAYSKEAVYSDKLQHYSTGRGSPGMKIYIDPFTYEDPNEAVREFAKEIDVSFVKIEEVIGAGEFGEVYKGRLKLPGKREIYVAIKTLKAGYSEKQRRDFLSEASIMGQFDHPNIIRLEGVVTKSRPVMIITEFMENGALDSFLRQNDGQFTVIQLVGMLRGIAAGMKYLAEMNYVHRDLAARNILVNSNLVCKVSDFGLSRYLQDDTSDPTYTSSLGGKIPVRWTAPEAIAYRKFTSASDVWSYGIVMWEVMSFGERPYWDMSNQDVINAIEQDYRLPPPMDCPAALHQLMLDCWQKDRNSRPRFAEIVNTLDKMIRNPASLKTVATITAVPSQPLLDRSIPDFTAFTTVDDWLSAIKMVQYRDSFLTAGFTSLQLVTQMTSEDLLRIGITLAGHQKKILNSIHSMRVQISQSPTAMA
# [6] = molecular target: T1, Ephrin type-B receptor 1 (Homo sapiens); details: at 10 µM
# [7] = molecular target: T2, Ephrin type-B receptor 4 (Homo sapiens) (UniProt P54760); details: at 1 µM
# T2 sequence (whole entry): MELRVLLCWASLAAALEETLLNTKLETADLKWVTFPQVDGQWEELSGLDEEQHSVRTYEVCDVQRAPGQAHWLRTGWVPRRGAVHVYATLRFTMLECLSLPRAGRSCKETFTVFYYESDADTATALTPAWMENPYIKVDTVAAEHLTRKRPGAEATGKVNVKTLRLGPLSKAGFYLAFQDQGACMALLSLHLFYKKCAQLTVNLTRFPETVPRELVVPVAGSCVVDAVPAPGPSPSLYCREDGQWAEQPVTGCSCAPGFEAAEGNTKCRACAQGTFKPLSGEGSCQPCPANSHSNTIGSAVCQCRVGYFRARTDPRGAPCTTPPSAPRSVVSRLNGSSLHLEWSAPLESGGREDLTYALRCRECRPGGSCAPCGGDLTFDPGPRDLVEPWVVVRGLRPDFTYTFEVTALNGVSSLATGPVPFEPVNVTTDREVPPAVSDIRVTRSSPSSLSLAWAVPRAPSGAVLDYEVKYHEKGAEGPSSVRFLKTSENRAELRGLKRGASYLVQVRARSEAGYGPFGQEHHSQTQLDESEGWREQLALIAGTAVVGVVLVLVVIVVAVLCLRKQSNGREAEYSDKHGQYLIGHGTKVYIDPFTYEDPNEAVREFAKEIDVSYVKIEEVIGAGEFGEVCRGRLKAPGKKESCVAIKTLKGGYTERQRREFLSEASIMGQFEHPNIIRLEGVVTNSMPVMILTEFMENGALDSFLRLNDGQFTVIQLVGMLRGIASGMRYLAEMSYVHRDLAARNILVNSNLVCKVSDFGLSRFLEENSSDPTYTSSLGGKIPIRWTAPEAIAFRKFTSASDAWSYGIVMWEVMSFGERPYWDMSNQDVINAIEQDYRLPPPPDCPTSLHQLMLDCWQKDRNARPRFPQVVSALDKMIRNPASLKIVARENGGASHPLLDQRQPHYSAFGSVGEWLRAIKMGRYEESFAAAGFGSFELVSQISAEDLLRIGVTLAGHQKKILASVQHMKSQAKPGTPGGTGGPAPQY
# [8] = molecular target: T2, Ephrin type-B receptor 4 (Homo sapiens); details: at 10 µM
# [9] = molecular target: Receptor tyrosine-protein kinase erbB-4 (Homo sapiens) (UniProt Q15303); details: at 1 µM
# [10] = molecular target: Receptor tyrosine-protein kinase erbB-4 (Homo sapiens) (UniProt Q15303); details: at 10 µM
# [11] = molecular target: Focal adhesion kinase 1 (Homo sapiens) (UniProt Q05397); details: at 1 µM
# [12] = molecular target: Ephrin type-A receptor 4 (Homo sapiens) (UniProt P54764); details: at 10 µM
# [13] = molecular target: T3, Ephrin type-A receptor 8 (Homo sapiens) (UniProt P29322); details: at 10 µM
# T3 sequence (whole entry): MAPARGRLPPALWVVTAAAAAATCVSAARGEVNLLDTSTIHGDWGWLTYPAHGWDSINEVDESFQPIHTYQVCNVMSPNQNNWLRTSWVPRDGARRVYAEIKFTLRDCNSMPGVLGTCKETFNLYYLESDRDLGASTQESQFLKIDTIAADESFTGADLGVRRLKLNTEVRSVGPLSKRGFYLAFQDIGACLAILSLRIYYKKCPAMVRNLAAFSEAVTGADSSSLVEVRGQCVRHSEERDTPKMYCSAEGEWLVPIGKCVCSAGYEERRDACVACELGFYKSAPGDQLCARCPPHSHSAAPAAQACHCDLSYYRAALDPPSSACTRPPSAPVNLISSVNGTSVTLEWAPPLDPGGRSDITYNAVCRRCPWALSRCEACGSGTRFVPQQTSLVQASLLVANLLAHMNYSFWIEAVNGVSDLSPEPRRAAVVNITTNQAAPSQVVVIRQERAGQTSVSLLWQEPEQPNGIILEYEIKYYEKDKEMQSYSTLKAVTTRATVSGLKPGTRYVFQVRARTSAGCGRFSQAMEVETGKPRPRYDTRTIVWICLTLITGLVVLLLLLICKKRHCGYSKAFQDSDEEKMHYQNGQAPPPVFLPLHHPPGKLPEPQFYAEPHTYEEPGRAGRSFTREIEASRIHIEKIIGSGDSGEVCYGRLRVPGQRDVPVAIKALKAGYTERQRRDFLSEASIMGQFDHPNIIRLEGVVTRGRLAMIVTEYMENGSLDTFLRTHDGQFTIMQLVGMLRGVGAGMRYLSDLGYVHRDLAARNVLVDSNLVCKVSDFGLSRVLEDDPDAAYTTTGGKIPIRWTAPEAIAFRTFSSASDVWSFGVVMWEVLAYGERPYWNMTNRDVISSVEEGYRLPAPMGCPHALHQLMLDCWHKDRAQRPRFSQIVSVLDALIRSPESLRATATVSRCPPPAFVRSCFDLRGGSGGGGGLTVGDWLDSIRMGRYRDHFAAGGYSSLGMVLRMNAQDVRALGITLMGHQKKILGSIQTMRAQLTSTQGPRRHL
# [14] = molecular target: T4, Ephrin type-B receptor 2 (Homo sapiens) (UniProt P29323); details: at 1 µM
# T4 sequence (whole entry): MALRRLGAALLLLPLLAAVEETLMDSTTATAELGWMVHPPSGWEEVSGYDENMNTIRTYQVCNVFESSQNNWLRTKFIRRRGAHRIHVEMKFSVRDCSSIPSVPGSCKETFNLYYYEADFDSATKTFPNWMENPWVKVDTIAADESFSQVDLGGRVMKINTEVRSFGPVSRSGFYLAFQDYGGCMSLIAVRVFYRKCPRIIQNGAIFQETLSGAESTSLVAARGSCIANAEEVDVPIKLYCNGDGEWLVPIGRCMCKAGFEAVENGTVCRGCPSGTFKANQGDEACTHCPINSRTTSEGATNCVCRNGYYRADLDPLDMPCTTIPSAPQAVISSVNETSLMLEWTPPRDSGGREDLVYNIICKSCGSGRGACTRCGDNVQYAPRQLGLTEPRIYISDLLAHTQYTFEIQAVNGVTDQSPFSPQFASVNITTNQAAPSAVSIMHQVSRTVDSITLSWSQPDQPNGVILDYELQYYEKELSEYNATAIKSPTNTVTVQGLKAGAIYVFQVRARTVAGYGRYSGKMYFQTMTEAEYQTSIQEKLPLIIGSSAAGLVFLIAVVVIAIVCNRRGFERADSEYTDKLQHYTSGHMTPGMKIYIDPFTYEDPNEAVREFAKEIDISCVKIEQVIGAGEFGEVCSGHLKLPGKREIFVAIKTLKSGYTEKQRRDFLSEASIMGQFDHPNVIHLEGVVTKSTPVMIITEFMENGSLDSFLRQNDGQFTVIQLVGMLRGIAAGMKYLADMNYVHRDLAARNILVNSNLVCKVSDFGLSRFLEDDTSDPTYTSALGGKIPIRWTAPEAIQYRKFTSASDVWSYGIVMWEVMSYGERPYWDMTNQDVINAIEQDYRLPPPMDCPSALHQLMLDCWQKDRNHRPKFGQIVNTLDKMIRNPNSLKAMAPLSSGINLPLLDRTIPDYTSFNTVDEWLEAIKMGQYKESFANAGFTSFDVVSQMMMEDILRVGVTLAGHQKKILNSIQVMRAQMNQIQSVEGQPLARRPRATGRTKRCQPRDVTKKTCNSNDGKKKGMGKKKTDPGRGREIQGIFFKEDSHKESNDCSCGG
# [15] = molecular target: T4, Ephrin type-B receptor 2 (Homo sapiens); details: at 10 µM
# [16] = molecular target: T5, Ephrin type-B receptor 3 (Homo sapiens) (UniProt P54753); details: at 1 µM
# T5 sequence (whole entry): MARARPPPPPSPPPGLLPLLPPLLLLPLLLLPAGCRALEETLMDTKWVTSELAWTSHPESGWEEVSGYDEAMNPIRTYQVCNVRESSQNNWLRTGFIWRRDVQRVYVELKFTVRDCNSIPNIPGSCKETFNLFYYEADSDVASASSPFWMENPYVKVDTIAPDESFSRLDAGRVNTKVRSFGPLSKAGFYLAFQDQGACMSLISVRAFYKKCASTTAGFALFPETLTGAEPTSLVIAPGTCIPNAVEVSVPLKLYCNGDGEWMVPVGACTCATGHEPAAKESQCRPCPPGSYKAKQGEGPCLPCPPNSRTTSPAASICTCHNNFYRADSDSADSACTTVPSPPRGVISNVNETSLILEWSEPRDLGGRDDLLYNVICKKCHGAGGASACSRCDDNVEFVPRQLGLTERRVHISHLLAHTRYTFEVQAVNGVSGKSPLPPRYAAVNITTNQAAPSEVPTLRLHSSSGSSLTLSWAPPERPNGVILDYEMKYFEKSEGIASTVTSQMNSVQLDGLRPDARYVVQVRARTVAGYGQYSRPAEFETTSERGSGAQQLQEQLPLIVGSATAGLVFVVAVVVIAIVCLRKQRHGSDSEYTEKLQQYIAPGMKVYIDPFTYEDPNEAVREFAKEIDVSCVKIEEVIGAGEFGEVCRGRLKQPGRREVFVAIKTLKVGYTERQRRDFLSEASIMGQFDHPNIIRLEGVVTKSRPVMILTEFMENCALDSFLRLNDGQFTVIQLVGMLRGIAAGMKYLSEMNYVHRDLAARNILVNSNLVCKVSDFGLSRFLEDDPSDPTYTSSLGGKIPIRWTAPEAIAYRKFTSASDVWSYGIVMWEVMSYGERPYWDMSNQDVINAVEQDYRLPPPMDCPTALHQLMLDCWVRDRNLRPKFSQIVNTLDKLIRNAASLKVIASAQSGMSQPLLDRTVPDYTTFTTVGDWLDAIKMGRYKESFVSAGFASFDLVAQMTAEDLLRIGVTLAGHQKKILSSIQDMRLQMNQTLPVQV
# [17] = molecular target: T5, Ephrin type-B receptor 3 (Homo sapiens); details: at 10 µM
# Sequence of Ephrin type-A receptor 5 (Homo sapiens) (P54756 whole entry): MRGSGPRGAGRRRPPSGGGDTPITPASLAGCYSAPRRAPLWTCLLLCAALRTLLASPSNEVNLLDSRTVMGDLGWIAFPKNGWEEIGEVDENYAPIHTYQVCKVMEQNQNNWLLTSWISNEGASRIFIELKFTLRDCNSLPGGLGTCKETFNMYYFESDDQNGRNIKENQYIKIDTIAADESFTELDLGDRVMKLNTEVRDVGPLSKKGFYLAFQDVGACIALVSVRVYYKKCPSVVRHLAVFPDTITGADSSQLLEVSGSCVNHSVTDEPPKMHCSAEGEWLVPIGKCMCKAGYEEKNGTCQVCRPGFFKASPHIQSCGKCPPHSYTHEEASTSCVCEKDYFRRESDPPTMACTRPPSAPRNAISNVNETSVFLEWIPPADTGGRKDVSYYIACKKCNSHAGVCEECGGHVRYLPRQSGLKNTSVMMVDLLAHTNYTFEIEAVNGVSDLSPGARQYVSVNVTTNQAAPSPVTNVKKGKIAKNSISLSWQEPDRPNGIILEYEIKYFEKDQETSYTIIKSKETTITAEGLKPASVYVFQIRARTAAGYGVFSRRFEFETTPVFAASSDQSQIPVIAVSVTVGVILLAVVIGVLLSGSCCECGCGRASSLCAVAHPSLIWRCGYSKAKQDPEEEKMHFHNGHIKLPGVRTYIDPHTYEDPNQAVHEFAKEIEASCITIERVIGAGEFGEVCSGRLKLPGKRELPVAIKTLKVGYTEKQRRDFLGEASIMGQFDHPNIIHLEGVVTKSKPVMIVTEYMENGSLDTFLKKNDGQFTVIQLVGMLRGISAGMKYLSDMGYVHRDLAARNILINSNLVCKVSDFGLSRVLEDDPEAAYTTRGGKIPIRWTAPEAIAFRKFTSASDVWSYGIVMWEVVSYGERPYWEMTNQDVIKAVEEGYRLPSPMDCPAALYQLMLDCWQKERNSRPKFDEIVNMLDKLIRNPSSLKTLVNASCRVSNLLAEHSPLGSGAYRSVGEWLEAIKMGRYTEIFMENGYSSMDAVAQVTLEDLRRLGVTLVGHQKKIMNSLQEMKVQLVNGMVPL
# Sequence of Receptor tyrosine-protein kinase erbB-4 (Homo sapiens) (Q15303 whole entry): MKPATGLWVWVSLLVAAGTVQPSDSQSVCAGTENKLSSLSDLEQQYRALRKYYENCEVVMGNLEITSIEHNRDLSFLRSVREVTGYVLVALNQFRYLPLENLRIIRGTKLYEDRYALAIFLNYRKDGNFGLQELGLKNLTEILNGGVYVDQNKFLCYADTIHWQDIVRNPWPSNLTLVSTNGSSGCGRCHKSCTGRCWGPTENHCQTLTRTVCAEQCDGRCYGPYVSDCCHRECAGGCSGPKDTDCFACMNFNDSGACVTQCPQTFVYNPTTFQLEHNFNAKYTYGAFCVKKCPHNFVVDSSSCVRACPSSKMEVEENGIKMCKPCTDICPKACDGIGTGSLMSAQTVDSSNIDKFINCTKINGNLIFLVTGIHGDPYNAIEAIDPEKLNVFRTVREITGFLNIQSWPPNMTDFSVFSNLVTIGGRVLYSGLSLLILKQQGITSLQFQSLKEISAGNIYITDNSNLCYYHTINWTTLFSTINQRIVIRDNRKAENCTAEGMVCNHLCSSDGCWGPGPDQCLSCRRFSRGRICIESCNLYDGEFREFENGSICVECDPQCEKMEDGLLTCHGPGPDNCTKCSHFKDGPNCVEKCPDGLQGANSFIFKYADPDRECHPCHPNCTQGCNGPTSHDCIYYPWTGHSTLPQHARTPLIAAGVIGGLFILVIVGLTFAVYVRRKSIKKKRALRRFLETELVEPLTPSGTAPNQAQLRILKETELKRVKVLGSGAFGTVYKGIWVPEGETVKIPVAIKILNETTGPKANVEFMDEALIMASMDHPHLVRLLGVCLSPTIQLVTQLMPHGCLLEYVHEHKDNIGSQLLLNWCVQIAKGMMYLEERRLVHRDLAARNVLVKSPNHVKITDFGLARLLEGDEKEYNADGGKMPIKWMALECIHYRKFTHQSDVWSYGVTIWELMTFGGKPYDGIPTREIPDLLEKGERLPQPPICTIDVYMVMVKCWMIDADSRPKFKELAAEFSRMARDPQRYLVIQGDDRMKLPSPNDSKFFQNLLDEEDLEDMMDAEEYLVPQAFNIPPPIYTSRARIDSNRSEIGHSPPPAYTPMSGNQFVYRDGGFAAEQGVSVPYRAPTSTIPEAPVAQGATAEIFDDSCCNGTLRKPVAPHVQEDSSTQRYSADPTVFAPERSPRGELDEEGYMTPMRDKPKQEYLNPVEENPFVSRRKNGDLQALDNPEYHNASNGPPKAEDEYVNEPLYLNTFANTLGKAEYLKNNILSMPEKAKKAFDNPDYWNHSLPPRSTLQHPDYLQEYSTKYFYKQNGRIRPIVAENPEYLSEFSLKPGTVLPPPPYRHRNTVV
# Sequence of Ephrin type-A receptor 7 (Homo sapiens) (Q15375 28-998 limits assumed): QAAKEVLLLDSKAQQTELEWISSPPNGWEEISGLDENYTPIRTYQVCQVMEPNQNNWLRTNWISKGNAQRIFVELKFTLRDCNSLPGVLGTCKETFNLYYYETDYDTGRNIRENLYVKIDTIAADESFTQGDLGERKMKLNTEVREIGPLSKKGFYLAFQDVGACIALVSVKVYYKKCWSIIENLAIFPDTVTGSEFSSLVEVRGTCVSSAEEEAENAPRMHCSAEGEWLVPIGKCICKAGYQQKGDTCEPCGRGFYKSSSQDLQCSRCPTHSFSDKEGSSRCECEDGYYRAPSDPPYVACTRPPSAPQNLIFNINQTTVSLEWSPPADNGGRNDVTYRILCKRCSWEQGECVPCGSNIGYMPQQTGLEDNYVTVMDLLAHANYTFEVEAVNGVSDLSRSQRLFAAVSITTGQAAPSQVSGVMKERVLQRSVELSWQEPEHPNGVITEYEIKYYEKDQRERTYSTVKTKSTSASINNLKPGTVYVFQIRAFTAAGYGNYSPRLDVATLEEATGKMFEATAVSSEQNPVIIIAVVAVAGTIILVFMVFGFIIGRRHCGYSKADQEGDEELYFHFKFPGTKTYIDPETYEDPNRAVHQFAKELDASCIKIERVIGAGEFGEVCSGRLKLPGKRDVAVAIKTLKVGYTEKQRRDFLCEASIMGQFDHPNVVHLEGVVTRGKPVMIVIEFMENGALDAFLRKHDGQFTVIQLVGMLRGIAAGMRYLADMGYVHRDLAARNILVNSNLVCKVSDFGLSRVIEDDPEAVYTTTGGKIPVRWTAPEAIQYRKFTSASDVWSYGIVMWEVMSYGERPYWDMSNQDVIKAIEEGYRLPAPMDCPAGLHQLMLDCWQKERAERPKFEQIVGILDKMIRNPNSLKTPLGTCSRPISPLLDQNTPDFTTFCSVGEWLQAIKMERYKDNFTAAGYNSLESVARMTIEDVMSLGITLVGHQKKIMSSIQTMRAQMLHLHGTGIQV
# Sequence of Focal adhesion kinase 1 (Homo sapiens) (Q05397 2-1052 limits assumed): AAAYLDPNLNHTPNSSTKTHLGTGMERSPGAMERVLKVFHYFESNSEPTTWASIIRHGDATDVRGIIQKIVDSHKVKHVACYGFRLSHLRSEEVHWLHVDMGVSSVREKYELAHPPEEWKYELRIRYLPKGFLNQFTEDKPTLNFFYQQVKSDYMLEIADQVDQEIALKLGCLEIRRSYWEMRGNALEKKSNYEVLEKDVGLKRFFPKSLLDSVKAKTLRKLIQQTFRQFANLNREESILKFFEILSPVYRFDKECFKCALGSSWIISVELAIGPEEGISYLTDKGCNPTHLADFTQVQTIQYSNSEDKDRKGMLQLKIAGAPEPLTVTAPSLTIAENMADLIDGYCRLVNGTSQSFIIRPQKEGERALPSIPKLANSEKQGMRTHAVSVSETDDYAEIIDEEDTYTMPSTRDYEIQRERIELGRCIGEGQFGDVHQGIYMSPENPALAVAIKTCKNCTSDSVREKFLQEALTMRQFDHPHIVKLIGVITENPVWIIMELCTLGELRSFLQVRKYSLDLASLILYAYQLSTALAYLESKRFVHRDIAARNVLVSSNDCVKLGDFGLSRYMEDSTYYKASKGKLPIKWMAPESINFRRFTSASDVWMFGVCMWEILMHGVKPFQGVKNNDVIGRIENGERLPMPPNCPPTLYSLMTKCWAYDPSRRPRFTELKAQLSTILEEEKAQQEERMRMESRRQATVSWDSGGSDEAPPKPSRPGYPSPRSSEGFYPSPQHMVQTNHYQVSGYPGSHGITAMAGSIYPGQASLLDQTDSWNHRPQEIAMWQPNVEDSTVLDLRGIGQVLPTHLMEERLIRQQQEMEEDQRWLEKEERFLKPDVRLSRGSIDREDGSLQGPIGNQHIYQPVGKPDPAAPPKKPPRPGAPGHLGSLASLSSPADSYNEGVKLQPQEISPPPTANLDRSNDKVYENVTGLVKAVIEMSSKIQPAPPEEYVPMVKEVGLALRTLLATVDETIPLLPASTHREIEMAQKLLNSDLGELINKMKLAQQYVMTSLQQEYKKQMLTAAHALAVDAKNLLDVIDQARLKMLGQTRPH
smiles,measurement,setting,value
COc1ccc(Cl)cc1NC(=O)Nc1cc(C)nc2ccccc12,residual activity,[1],97%
same,residual activity,[2],86%
same,residual activity,[3],83%
same,residual activity,[4],56%
same,residual activity,[5],88%
same,residual activity,[6],68%
same,residual activity,[7],96%
same,residual activity,[8],100%
same,residual activity,[9],96%
same,residual activity,[10],80%
same,residual activity,[11],127%
Nc1nccc(-c2c(-c3ccc(F)cc3)ncn2C2CCNCC2)n1,residual activity,[12],71%
same,residual activity,[1],113%
same,residual activity,[2],72%
same,residual activity,[13],60%
same,residual activity,[7],77%
same,residual activity,[8],18%
same,residual activity,[10],66%
N#Cc1c(NC(=O)c2cccc3ccccc23)sc2c1CCCC2,residual activity,[6],95%
same,residual activity,[7],90%
same,residual activity,[10],94%
O=C1NC(=O)C(c2cn(CCCn3ccnc3)c3ccccc23)=C1Nc1ccccc1,residual activity,[1],125%
same,residual activity,[2],109%
same,residual activity,[14],115%
same,residual activity,[15],122%
same,residual activity,[16],114% (inactive)
same,residual activity,[17],148%
same,residual activity,[7],109%
same,residual activity,[8],119%
same,residual activity,[9],70%
same,residual activity,[10],13%
same,residual activity,[11],119%
